The source of these data is PubChem BioAssay (NCATS).

Where “and” joins values, the source holds several entries; their conditions need not be identical. Equal values may be shown once. Records with an inconclusive call do not appear. Where a structure was tested more than once in an assay, its records may differ in their call. Calls of active or inactive are those of the source. Unless noted, calls follow the shape of the dose curve; as a rule, active = well fitted curve in the direction sought with a large enough effect; inconclusive = small, poorly fitted or top-dose-only effect, or another doubt; inactive = no such curve, though single readings can be large; an effect the other way counts as inactive or inconclusive.

Assay [1] can be described thus: Cytometry Cell-Based qHTS for Inhibitors of the mTORC1 Signaling Pathway in MEF cells (AID 2668).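 Also: Tsc2-/- p53-/- mouse embryonic fibroblasts stably re-expressing wild-type Tsc2; percent cells positive for phospho-rpS6 Ser235/236 relative to propidium iodide stain; series mostly up to about 38 µM.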 In outline: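 Read-out: phospho-rpS6 Ser235/236 immunofluorescence normalized to propidium iodide intensity, scored as % active cells against a rapamycin (7.5 nM) threshold. Cells: Tsc2-/-, p53-/- MEFs stably expressing WT Tsc2, compound-treated 24 hrs at 37 degree Celsius.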
In general terms: Quantitative high-throughput screening tests each substance at several concentrations.

A short description of assay [2]: Validation screen for small molecules that induce DNA re-replication in MCF 10A normal breast cells (AID 463097). Also: nearly all actives have a fitted effect of over 60% in size. Also: potency is read from the fitted curve at half-maximal effect. The method in brief: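 250 MCF 10A cells/well; compound pin-transferred; 48 hr, 37 C, 5% CO2; Hoechst 40 min; imaged 405/500-530 nm. Hits = more high-intensity nuclei.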
Assay [3] has as its target Ubiquitin carboxyl-terminal hydrolase 2 (Homo sapiens) (UniProt O75604). Briefly: qHTS Validation Assay for Inhibitors of Ubiquitin-specific Protease USP2a Using CHOP2 as the Reporter (AID 463106). In outline:
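Readout was coupled fluorescence (Ex 485/Em 531 nm), read 60 min after adding 25 nM final Ub-CHOP2 and 25 nM reporter substrate. Beforehand, 10 nM final USP2 core had 30 min at RT with compound in pH 8.0 buffer. Curves were fitted after normalization to NEM and flagged for artifacts using time-zero reads.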

For assay [4], the target named is DNA polymerase III PolC-type (Bacillus subtilis (strain 168)) (UniProt P13267). Briefly: qHTS Validation Assay for the Inhibitors of DNA Replication in Gram-Positive Bacteria (AID 485295).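 Also: reconstituted holoenzyme with PolC plus beta clamp SSB and primase; PicoGreen fluorescence of double-stranded DNA made on primed circular M13 template; series mostly up to about 57 µM.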 In outline:
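PicoGreen fluorescence (ex 480–485/em 535–540 nm) reports dsDNA synthesized on ssM13Gori template with dNTPs/NTPs. Enzyme: holoenzyme rebuilt from purified PolC, beta subunit, SSB and primase. Compound preincubated before substrate addition; RT throughout.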

Assay [5] addresses Tumor susceptibility gene 101 protein (Homo sapiens) (UniProt Q99816). Briefly: qHTS Validation Assay for Iinhibitors of HIV-1 Budding by Blocking the Interaction of PTAP/TSG101 (AID 485342; calls by dose curve). In outline: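 FP read-out: FITC-PTAP peptide, 50 nM final, binding Tsg101 binding domain, 10 uM final; 20 min r.t.; 10 mM HEPES pH 7.5, 0.15 M NaCl, 0.01% Tween 20, 3 mM EDTA, 0.1 mM TCEP.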

Assay [6] in a line: qHTS Validation Assay to Find Inhibitors of Chronic Active B-Cell Receptor Signaling (AID 485345; active = well fitted curve in the direction sought with a large enough effect in the main read-out, with a control signal flat, not every such curve was filed as active). In outline: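 Read-out: ratio of filter-corrected green (IkappaBalpha fusion) to red (native) luciferase signal in doxycycline-induced TMD8 cells after 4 h at 37C. Titration spanned 46 uM–3 nM; Data were normalised to basal cells and 10 uM MG-132 wells.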
Assay [7] addresses Beta-2 adrenergic receptor (Homo sapiens) (UniProt P07550). Briefly: qHTS validation assay of beta-arrestin-biased ligands of beta2-adrenergic receptor (AID 485366). The method in brief: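 Agonist activity is measured as luciferase luminescence downstream of beta-arrestin recruitment to recombinant beta2-AR in Tango cells. Exposure lasts 18 hr at 37 degrees C, and curves are categorized by r2, response size and activity.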

Assay [8] concerns the target ATP-dependent 6-phosphofructokinase (Trypanosoma brucei brucei) (UniProt O15648). As to the kind of experiment: qHTS Validation Assay to Find Inhibitors of T. brucei phosphofructokinase (AID 485368). In outline: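 Inhibition derived from concentration-response curves of luminescence, ranked by r2, response size and curve class; the underlying reaction used 1.25 nM PFK, 0.1 mM ATP and 0.5 mM F6P, 45 min, room temperature.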

A short description of assay [9]: Quantitative high throughput screen for delayed death inhibitors of the malarial parasite plastid, 96 hour incubation (AID 488745). Also: nearly all actives have a fitted effect of over 70% in size. Also: potency is read from the fitted curve at half-maximal effect. In outline: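 Luciferase-expressing P. falciparum, infected RBCs 2% Hct/0.1% parasitemia (final); 96 h cpd exposure, 37 C, 5% CO2; RPMI 1640 + 0.5% Albumax, bicarbonate, gentamycin. Readout: luminescence loss = growth inhibition.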
Assay [10] is described as follows: Quantitative high throughput screen for delayed death inhibitors of the malarial parasite plastid, 48 hour incubation (AID 488752). Also: nearly all actives have a fitted effect of over 65% in size. Also: potency is read from the fitted curve at half-maximal effect. In outline:
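Luciferase-expressing P. falciparum in RBCs, 2% Hct, 0.1% parasitemia final; RPMI 1640 + 0.5% Albumax; 48 h, 37 C, 5% CO2; luminescence readout, signal drop = growth inhibition.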

Assay [11] deals with Thioredoxin reductase 1, cytoplasmic (Rattus norvegicus) (UniProt O89049). As to the kind of experiment: qHTS Assay for Substrates of Mammalian Selenoprotein Thioredoxin Reductase 1 (TrxR1) (AID 488772).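 Also: series mostly up to about 57 µM; a drop in NADPH fluorescence below the no-compound background marks a TrxR1 substrate.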 In outline: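 In this dual-purpose format, potential substrates are identified from the first fluorescence read after selenite addition, not from the 8-minute delta. Rat enzyme is preincubated with NADPH and then with compound at ~22 deg C.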

Assay [12] has the same target. As to the kind of experiment: qHTS Assay for Inhibitors of Mammalian Selenoprotein Thioredoxin Reductase 1 (TrxR1) (AID 488773).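 Also: drop in NADPH fluorescence over an 8 min run after selenite addition; series mostly up to about 57 µM; nearly all actives have a fitted effect of over 40% in size.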 As to conditions: Potency: inhibition. In outline: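 Inhibition is scored from the loss of NADPH fluorescence between first and last reads of an 8-min kinetic run. Selenite (400 uM) was the substrate, added after 15 min compound preincubation at room temperature.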

The target of assay [13] is Flap endonuclease 1 (Homo sapiens) (UniProt P39748). As to the kind of experiment: qHTS Validation Assay for the Inhibitors of Human Flap endonuclease 1 (FEN1) (AID 488816). Also: potency is read from the fitted curve at half-maximal effect. The method in brief:
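qHTS format: compounds and 10 nM FEN1 incubated 15 min at room temperature before adding 50 nM substrate. Cleavage followed by reads at 0 and 15 min; normalized data fitted to a four-parameter Hill curve.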

The target of assay [14] is M-phase phosphoprotein 8 (Homo sapiens) (UniProt Q99549). As to the kind of experiment: qHTS Validation Assay for Inhibitors for MPP8 Chromodomain Interactions with Methylated Histone Tails (AID 488949). Also: nearly all actives have a fitted effect of over 55% in size. Also: potency is read from the fitted curve at half-maximal effect. The method in brief:
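AlphaScreen read-out: streptavidin donor and nickel chelate acceptor beads (final 10 ug/mL), 30 min in the dark at RT. Complex of 50 nM MPP8 and 50 nM b-H3(1-18)K9me3 peptide had been exposed to compounds for 30 min beforehand.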

Assay [15] has as its target Chromobox protein homolog 1 (Homo sapiens) (UniProt P83916). Briefly: qHTS Validation Assay for Inhibitors of HP1-beta Chromodomain Interactions with Methylated Histone Tails (AID 488953). Also: nearly all actives have a fitted effect of over 50% in size. Also: potency is read from the fitted curve at half-maximal effect. The method in brief:
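AlphaScreen proximity readout: streptavidin donor and Ni-chelate acceptor beads, 10 ug/mL final, 30 min dark, RT. Complex of 50 nM HP1-beta and 50 nM b-H3(1-18)K9me3 formed 30 min, then compound-treated 30 min; PBS pH 7.4/0.01% Tween-20.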

Assay [16] addresses Methanococcus maripaludis chaperonin (MmCpn) (UniProt Q6LX38). Briefly: High-Throughput Screening for Modulators of Cytosolic Chaperonin Activity: MmCpn Primary Screen (AID 488978).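 Also: 50 nM MmCpn enzyme hydrolysing 30 µM ATP at 37 °C.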 In outline:
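ADP formation read by HTRF Transcreener, 665/590 nm emission after 320 nm excitation. Enzyme: archaeal chaperonin at 50 nM final; substrate ATP 30 uM final; 10 min, 37C, after 5 min compound preincubation at RT.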

Assay [17] deals with Transient receptor potential cation channel subfamily V member 1 (Homo sapiens) (UniProt Q8NER1). Briefly: HTS Assay for Compounds that Act as Enhancers of the Vanilloid Receptor 1 (AID 488979). In outline:
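Calcium influx kinetics via Fluo-8 (480/520 nm) in TRPV1-expressing cells, 2000/well cultured overnight at 35.5C. Compound-alone read 3 min (agonist phase), followed by EC20 capsaicin challenge for 2 min (enhancer phase).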

Assay [18] concerns the target Thyrotropin receptor (Homo sapiens) (UniProt P16473). Briefly: qHTS Assay for Antagonists of the Thyroid Stimulating Hormone Receptor (AID 488980). Also: series mostly up to about 58 µM. The method in brief: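 TSHR-HEK293 cells; 70 uM RO 20-1724 PDE inhibitor; compound + EC80 TSH (4 nM final); anti-cAMP cryptate antibody/cAMP-d2 in lysis buffer, 30 min RT; HTRF 665/620 nm read.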
Assay [19] deals with D(1A) dopamine receptor (Homo sapiens) (UniProt P21728). Briefly: HTS Assay for Allosteric Agonists of the Human D1 Dopamine Receptor: Primary Screen for Agonists (AID 488981). Also: potency is read from the fitted curve at half-maximal effect. In outline:
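Calcium flux in an inducible, force-coupled HEK293 Trex D1 line (overnight at 30 C): agonist mode is the 180 s kinetic read after compound; potentiator mode is the following 180 s read after dopamine at EC20.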

A short description of assay [20]: Validation screen for inhibitors of Lassa infection (AID 463096; calls by dose curve).

Chain of DNA polymerase III PolC-type (Bacillus subtilis (strain 168)) (P13267 whole entry, looked up): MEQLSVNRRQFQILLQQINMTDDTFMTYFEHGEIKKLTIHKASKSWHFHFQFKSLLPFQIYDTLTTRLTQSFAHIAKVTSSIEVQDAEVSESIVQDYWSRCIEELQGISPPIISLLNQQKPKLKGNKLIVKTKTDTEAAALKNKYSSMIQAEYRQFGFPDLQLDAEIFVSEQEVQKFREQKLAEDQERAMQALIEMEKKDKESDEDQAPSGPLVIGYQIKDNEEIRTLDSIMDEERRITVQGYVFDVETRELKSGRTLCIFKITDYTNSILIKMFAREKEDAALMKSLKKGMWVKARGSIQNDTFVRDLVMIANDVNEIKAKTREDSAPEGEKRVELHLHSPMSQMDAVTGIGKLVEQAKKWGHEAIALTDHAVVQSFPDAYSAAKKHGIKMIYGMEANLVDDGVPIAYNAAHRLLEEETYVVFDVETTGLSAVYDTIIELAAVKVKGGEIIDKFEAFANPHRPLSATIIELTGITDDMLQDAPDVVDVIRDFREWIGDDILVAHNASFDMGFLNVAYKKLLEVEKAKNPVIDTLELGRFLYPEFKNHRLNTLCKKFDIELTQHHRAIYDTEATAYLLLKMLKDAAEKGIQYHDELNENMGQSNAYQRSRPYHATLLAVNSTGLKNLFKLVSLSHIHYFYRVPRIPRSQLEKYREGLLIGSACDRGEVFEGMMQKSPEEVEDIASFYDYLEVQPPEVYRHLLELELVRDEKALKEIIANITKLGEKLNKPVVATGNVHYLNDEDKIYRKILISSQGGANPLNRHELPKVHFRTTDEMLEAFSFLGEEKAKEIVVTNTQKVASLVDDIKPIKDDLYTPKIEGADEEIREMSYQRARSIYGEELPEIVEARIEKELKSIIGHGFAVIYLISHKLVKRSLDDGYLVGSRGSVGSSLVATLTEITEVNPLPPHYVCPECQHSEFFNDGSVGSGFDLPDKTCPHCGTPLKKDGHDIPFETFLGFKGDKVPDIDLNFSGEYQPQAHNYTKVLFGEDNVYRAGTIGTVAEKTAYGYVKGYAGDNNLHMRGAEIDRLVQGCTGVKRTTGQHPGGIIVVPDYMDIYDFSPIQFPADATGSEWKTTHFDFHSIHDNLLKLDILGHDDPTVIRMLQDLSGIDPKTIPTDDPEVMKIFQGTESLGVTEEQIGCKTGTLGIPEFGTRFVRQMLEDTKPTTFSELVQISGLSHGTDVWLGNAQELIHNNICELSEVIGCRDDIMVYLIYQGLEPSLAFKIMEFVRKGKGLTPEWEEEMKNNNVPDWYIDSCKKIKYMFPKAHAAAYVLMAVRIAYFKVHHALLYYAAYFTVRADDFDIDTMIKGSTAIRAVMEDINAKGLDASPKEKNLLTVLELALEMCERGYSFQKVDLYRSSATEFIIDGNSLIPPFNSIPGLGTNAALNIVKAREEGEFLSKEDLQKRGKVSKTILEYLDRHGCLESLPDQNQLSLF
Chain of Chromobox protein homolog 1 (Homo sapiens) (P83916 whole entry, looked up): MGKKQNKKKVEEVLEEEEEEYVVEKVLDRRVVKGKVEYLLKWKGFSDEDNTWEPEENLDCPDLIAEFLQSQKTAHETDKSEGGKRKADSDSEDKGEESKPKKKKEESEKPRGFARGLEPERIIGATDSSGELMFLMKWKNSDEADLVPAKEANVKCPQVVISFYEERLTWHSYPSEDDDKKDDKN
Chain of Ubiquitin carboxyl-terminal hydrolase 2 (Homo sapiens) (O75604 whole entry, looked up): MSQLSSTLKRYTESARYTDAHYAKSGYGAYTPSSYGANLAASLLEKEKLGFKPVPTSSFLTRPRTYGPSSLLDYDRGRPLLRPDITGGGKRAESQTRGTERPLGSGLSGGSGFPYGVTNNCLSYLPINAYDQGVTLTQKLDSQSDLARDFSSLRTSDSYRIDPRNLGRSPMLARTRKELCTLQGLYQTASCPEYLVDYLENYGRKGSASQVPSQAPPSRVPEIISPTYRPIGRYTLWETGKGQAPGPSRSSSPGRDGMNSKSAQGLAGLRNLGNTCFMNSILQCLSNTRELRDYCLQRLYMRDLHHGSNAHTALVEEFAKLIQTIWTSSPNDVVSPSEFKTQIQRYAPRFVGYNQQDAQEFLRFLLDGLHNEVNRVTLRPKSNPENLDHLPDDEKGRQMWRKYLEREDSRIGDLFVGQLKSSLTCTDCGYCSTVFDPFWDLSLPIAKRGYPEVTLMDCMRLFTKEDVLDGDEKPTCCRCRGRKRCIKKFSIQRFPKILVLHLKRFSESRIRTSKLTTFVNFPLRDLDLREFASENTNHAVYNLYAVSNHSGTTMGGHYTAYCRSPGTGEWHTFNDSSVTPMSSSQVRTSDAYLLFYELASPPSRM
Chain of M-phase phosphoprotein 8 (Homo sapiens) (Q99549 whole entry, looked up): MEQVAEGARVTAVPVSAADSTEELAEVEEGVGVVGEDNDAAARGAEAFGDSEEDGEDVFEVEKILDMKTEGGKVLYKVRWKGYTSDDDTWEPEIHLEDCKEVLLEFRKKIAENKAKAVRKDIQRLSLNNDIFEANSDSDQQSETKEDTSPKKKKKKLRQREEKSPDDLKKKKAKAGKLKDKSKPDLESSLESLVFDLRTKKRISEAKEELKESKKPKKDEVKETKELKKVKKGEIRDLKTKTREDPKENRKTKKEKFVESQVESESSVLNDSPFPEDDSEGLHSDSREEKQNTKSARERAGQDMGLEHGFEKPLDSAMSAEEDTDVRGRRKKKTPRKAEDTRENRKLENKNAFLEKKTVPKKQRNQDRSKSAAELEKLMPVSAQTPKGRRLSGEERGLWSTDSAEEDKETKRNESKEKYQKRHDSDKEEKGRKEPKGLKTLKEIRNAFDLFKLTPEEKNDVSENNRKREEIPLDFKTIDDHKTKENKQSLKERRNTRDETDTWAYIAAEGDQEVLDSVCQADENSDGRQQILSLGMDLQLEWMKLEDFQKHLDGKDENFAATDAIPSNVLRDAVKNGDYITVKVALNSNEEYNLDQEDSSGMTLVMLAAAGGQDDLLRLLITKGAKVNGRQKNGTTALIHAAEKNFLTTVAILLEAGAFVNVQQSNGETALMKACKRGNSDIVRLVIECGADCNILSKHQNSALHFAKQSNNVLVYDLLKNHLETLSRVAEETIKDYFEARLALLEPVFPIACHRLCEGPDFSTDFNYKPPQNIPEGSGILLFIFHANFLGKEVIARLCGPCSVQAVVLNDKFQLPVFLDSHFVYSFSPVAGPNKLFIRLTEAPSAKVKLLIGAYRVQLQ
Chain of Beta-2 adrenergic receptor (Homo sapiens) (P07550 whole entry, looked up): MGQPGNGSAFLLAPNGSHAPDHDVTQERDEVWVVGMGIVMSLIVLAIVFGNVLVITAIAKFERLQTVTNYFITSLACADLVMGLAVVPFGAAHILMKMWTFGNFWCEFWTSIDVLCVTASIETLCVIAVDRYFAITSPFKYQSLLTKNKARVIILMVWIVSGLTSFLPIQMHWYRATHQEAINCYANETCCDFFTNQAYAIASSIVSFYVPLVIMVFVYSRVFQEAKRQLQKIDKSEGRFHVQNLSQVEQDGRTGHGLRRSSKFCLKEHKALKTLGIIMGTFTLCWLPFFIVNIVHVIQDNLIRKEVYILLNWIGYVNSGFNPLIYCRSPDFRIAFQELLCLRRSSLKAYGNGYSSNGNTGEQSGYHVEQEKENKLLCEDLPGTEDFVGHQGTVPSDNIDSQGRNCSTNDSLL
Chain of Thyrotropin receptor (Homo sapiens) (P16473 whole entry, looked up): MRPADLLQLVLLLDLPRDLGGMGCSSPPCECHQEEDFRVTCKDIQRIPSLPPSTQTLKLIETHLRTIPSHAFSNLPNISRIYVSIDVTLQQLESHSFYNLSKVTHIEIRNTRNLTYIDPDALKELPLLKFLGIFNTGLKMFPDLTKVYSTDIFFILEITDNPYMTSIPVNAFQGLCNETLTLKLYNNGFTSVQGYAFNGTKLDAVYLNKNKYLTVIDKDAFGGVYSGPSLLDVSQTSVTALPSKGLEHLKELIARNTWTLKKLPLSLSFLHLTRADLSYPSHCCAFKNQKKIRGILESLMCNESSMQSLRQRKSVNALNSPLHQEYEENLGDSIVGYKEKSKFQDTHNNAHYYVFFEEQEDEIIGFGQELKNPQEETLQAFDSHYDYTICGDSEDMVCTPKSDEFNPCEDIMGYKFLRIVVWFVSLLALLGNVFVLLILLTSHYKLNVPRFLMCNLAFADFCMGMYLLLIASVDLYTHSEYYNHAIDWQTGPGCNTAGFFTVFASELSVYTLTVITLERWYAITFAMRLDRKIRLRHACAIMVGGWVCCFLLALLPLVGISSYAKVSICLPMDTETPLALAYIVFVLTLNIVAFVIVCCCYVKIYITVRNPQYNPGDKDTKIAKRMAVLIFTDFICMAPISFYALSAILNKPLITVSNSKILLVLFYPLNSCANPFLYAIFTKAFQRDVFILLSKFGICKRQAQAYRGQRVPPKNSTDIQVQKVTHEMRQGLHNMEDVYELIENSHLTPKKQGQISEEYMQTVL
Chain of Tumor susceptibility gene 101 protein (Homo sapiens) (Q99816 whole entry, looked up, the tested form may be a part): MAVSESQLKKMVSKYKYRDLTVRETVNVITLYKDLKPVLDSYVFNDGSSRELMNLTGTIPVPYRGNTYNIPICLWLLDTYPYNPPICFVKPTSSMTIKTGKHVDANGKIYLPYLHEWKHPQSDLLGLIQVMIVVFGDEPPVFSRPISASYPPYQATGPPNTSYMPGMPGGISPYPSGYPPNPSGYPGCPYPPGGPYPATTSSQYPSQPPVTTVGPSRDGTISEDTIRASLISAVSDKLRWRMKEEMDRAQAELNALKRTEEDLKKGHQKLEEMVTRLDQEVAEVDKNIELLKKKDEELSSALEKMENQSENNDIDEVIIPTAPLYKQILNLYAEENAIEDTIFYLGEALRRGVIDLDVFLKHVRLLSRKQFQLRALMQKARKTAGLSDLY
Chain of Flap endonuclease 1 (Homo sapiens) (P39748 whole entry, looked up): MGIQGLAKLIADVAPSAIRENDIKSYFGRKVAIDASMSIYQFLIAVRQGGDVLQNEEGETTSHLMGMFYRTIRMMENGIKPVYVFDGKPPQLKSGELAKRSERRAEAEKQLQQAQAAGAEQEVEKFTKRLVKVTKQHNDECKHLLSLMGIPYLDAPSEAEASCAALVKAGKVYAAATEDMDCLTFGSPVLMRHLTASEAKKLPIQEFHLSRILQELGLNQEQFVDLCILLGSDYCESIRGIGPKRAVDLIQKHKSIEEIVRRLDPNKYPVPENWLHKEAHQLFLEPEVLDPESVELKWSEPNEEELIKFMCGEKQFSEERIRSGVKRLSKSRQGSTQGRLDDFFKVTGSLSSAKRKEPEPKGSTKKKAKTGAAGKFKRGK

For the molecule `OC1CCCCC1N1CCC(c2ccccc2)CC1` (configuration not stated), the Potency entry in [1], in assay [2], in assay [3], in [4], in assay [6] and in assay [8] was “inactive” each time. Also, the Potency entry in assay [9], in [10], in [12], in assay [13], in assay [14] and in assay [15] was “inactive” throughout. The Potency entry in assay [19] is “inactive”. Also, the result in assay [5], in assay [7], in [11], in assay [16], in assay [17] and in [18] was inactive.

For the molecule `C[N+]1(C)C2CCC1CC(OC(=O)c1c[nH]c3ccccc13)C2` (configuration not stated), the Potency entry in assay [1], in assay [3], in assay [4], in assay [6], in assay [8] and in [12] was “inactive” each time. Moreover, the Potency entry in [13], in assay [15] and in [19] was “inactive” throughout. Further, the Potency is 14.1 µM (active) in assay [2]; “inactive and 8.44 µM (active)” in assay [14]. The molecule was classed as inactive in [5], in assay [7], in [11], in [16], in assay [17] and in assay [18].

Regarding `CC(N)Cc1c[nH]c2ccc(OCc3cccs3)cc12` (configuration not stated), the Potency result in assay [20], in assay [2], in assay [3], in assay [4], in assay [6] and in [8] was “inactive” each time. For the same molecule, the Potency result in [10], in [12], in assay [13] and in [14] was “inactive” each time. Further, the molecule was called inactive in assay [5], in assay [7], in assay [11], in [16] and in assay [18].

On to `CCn1cnc2c(Nc3cccc(Cl)c3)nc(N[C@@H]3CCCC[C@@H]3N)nc21`, for which the Potency in assay [2] is 3.55 µM (active); in assay [9], 0.208 µM (active); in assay [10], 5.86 µM (active); in [14] it was 39.8 µM (active) and inactive; in assay [15], 39.8 µM (active). Further, the Potency result in assay [3], in assay [4], in assay [8] and in assay [12] was “inactive” throughout. The molecule was called inactive in assay [5], in assay [7], in [11], in [16] and in [18].

Regarding `C[N+]1(C)CCC(OC(=O)C(c2ccccc2)c2ccccc2)CC1`, the Potency result in [20], in assay [2] and in assay [14] was “inactive” each time. Further, the Potency in assay [9] was 2.08 µM (active); in assay [10], 9.28 µM (active). Besides, the outcome in assay [17] and in assay [18] was inactive.

For the molecule `CC1(C(=O)O)C2CCC(O2)C1(C)C(=O)O` (configuration not stated), the Potency result in [3], in [4], in assay [8], in assay [12], in assay [13] and in assay [14] was “inactive” in each case. The Potency entry in assay [19] is “inactive”. For the same molecule, the molecule was called inactive in assay [5], in [7], in assay [11], in assay [16], in assay [17] and in assay [18]. Moreover, the figures for the Potency in assay [9], in assay [10] and in assay [15] were 3.29 µM (active), 5.22 µM (active) and 0.0084 µM (active), respectively.

For `Cc1c2ccncc2c(C)c2c1[nH]c1ccccc12`, the Potency in assay [2] is 7.08 µM (active); in [9] it was 1.17 µM (active); in assay [10], 1.85 µM (active); in [13], 10.6 µM (active); in assay [15], 50.1 µM (active); in [19] it was 10 µM (active). Moreover, the Potency entry in [3] and in assay [14] was “inactive” each time. Moreover, the molecule was classed as inactive in assay [5], in [7], in assay [11], in [16], in assay [17] and in assay [18].
